In all, about 360,000 compounds went through this assay and about 3,700 (1%) were called active. Another 2% or so got no clear call; they are omitted. The sample holds actives, similar compounds and a random draw of the others, so the mix is not that of the screen.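 How the source made its calls: active means normalized GFP-positive differentiation at or above the plate's own cutoff, the solvent-only control mean plus 3 SD; inconclusive means no clear call, values can overlap the other calls; inactive means the rest.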
experiment: induction of myeloid progenitor differentiation, primary screen, cell-based, flow cytometry, MLPCN library (AID 624256); conditions: ER-HoxA9 myeloid progenitors, lysozyme-GFP differentiation, at 10 µM; GFP+ MAC1+ double positive: measured here: differentiation confirmed by MAC1 staining, stronger effect = higher value; normalized GFP-positive differentiation: stronger effect = higher value;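 on GFP+ MAC1+ double positive: cells exposed to compound for four days before flow analysis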;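 on normalized GFP-positive differentiation: cells exposed to compound for four days before flow analysis; 0% = DMSO wells and 100% = fulvestrant positive control at 5 µM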

| SMILES | GFP+ MAC1+ double positive [%] | outcome | normalized GFP-positive differentiation |
| --- | --- | --- | --- |
| CC1(C)OC(=O)C2=C(C[C@@H](C3CCCC3)O[C@@H]2c2ccc(Cl)cc2)O1 | 1.8 | inactive | – |
| O=c1oc2ccccc2c(=O)c2ccccc12 | 1.6 | inactive | – |
| COC(=O)[C@]12CCCCC=C1N(Cc1ccc(Cl)cc1Cl)C(=O)[C@H](CC(=O)NCc1cccc3ccccc13)C2 | 1.1 | inactive | – |
| O=C(c1ccccc1)N1CCC(CC2CC(c3ccc(Cl)cc3)=NO2)(C(=O)NCC2CCCCC2)CC1 (stereo unspecified) | 1.5 | inactive | – |
| COc1ccc(CCCNC(=O)C2Cc3c(-c4cccc(C(N)=O)c4)ccnc3O2)cc1 (stereo unspecified) | 0.5 | inactive | – |
| Cc1cccc(C)c1NC(=O)C(c1cccc2ccccc12)n1c(=O)c(-c2ccco2)nc2ccccc21 (stereo unspecified) | 3.2 | inactive | – |
| OC(c1ccccc1)(c1ccccc1)C1CCN(CCCOc2ccccc2)CC1 | 0.9 | inactive | – |
| Cc1cccc(OCC(=O)Nc2ccccc2F)c1 | 0.3 | inactive | – |
| CCCCNC(=O)C[C@@H]1C[C@@]2(C(=O)OCC)CCC=C2N(Cc2cccc3ccccc23)C1=O | 0.6 | inactive | – |
| COc1ccc(C(=O)C[n+]2ccc(N)c(C)c2C)cc1 | 10.1 | – | 39.6% (active) |
| CSCCC(NS(=O)(=O)/C=C/c1ccccc1)C(=O)N1CCC(C)CC1 (stereo unspecified) | 1 | inactive | – |
| CSCCC(C(=O)NC(C)(C)C)n1c(-c2ccccc2)nc2ccccc21 (stereo unspecified) | 4 | inactive | – |
| COC(=O)c1ccc2nc(-c3ccccc3)c(Cc3ccc(OC)cc3C)n2c1 | 1.4 | inactive | – |
| CC(C)C1Cc2[nH][nH]c(=O)c2C(c2ccc(Cl)cc2)O1 (stereo unspecified) | 1.1 | inactive | – |
| COc1ccc(NC(=O)N(C)C[C@H]2Oc3ccc(NC(=O)C4CC4)cc3C(=O)N([C@H](C)CO)C[C@@H]2C)cc1 | 1.6 | – | 10.4% (active) |
| Cc1nc2c(OCc3ccc(Cl)cc3)cccn2c1N(C)Cc1cccs1 | 0.4 | inactive | – |
| COc1ccc2nc(N3C(=O)C(O)=C(C(=O)c4ccco4)C3c3ccco3)sc2c1 (stereo unspecified) | 0.8 | inactive | – |
| Cc1cccn2c(=O)c(/C=C3\SC(=S)N(CC(C)C)C3=O)c(NCCCOC(C)C)nc12 | 6 | – | 235% (active) |
| CCCCCNC(=O)C(c1ccc(OC)cc1)n1c(=O)c(-c2ccccc2)nc2ccccc21 (stereo unspecified) | 2.6 | inactive | – |
| Cc1cccc(N2CCN(C(=O)c3cccc(S(=O)(=O)N4CCc5ccccc5C4)c3)CC2C)c1 (stereo unspecified) | 7.3 | – | 31.5% (active) |
| CN(CC(=O)Nc1cccc(F)c1)C(=O)CC1CCCC1 | 0.8 | inactive | – |
| COC(=O)[C@@]12C[C@@H](CC(=O)NCCCCc3ccccc3)C(=O)N(Cc3ccccc3)C1=CCC(C)(C)C2 | 3.1 | inactive | – |

| SMILES | GFP+ MAC1+ double positive [%] | outcome | normalized GFP-positive differentiation |
| --- | --- | --- | --- |
| O=C(NCCS(=O)(=O)N1CCN(c2ccccc2F)CC1)c1ccc(Br)o1 | 2.9 | inactive | – |
| CCOc1ccc(CC(=O)NCCS(=O)(=O)N2CCN(c3ccccc3)CC2)cc1 | 0.6 | inactive | – |
| O=C1NC[C@H](CCCCN2CCN(CCc3ccccc3)C(=O)C2=O)N(CC2CCCCC2)C1=O | 0.5 | inactive | – |
| CN(C)C1CN(Cc2cn(Cc3ccccc3)nn2)S(=O)(=O)C1 (stereo unspecified) | 1.6 | inactive | – |
| C[C@H](NC(=O)[C@@H]1CCCN1C(=O)[C@@H]1CCCN1C(=O)c1ccccc1)c1ccccc1 | 0.7 | inactive | – |
| CCCCCc1c(Cc2ccccc2)ncn1CCc1ccccc1OC | 3.9 | inactive | – |
| CNC(=S)NNC(=O)c1oc2nc(-c3ccccc3)cc(-c3ccco3)c2c1N | 2.3 | inactive | – |
| CCCS(=O)(=O)NC(=O)C1(C)CCCN(C(=O)c2cc(C)on2)C1 (stereo unspecified) | 0.6 | inactive | – |
| COc1cc(/C=C2/C(=O)NN(c3cccc(Cl)c3)C2=O)cc(Br)c1O | 11.4 | – | 287% (active) |
| CN[C@H]1C[C@H]2c3cc(Oc4ccccc4C)ccc3CCN2C(=O)[C@H]1[C@H](C)O | 0.2 | inactive | – |
| Nc1c(C(=O)c2cccs2)sc2nsc(SCCN3CCCCC3)c12 | 6 | – | 344% (active) |
| Cc1ccc(C2=CSC3=NS(=O)(=O)CCN23)cc1C | 4.9 | – | 25% (active) |
| COC(=O)[C@@]12C[C@@H](CC(=O)N3CCCCC3)C(=O)N(Cc3ccc4c(c3)OCO4)C1=CCC(C)(C)C2 | 1.1 | inactive | – |
| CN(C)CCNC(=O)c1cccc(-c2cnc3c(NC=O)cc(-c4cccc(C(F)(F)F)c4)cn23)c1 | 2.2 | inactive | – |
| COC(=O)Cc1c(-c2[nH]c3ccccc3c2CC(=O)OC)[nH]c2ccccc12 | 17.1 | – | 207% (active) |
| CCc1nc2c(OCCOc3ccccc3)cccn2c1N(C)C(=O)c1ccc(OC)cc1 | 0.8 | inactive | – |
| CC(C)C[C@H]1CNC(=O)C(=O)N1C[C@H]1CCCN1C[C@H](Cc1ccc(O)cc1)N1C[C@H](CC(C)C)N(CC2CCCCCC2)C(=O)C1=O | 1.3 | inactive | – |
| Cc1cc2nc(-c3ccco3)c(Cc3cccc(F)c3)n2c(C)c1Br | 0.9 | inactive | – |
| O=C(N[C@@H](Cc1ccccc1)C(=O)OCc1ccccc1)c1nc[nH]c1C(=O)N[C@@H](Cc1ccccc1)C(=O)OCc1ccccc1 | 0.2 | inactive | – |
| CCOC(=O)[C@]12CCC=C1N(Cc1ccccc1)C(=O)[C@H](CC(=O)N1CCCC1)C2 | 0.9 | inactive | – |
| CN(C(=O)COC(=O)c1ccc(Br)o1)c1c(N)n(Cc2ccccc2)c(=O)[nH]c1=O | 0.6 | inactive | – |
